Screening results: PubChem BioAssay, National Center for Advancing Translational Sciences (NCATS)
This is a sample that favours compounds with a hit; in the whole collection about 10% have one here.
HP1b binding inh – HTS for Inhibitors of HP1-beta Chromodomain Interactions with Methylated Histone Tails; actives 0.56% (n = 390,000); Potency, µM (doses to about 114 µM), inactives show top-dose activity change, negative = inhibition, hits mostly inhibitors; Chromobox protein homolog 1 (Homo sapiens), P83916; AlphaScreen HP1-beta / biotin-H3K9me3 peptide binding; further: nearly all actives have a fitted effect of over 70% in size
Target sequence (P83916 whole entry, looked up): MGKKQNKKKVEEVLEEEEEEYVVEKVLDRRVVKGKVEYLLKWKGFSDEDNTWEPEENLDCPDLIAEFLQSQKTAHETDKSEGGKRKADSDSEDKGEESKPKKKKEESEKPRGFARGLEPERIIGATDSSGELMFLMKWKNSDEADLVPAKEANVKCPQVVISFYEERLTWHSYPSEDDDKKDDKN
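AlphaScreen: HP1-beta (50 nM) preformed 30 min with biotin-H3(1-18)K9me3 peptide (50 nM) in PBS pH 7.4, 0.01% Tween-20. Compound added for 30 min at RT, then streptavidin donor/nickel chelate acceptor beads (10 ug/mL) for 30 min.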
G9a block – qHTS Assay for Inhibitors of Histone Lysine Methyltransferase G9a | Histone-lysine N-methyltransferase EHMT2 (Homo sapiens), Q96KQ7 | G9a H3K9 monomethylation, AlphaScreen, 2 h | Potency, µM (top dose mostly 102 µM), for inactives: at the highest dose activity, negative = inhibition, actives largely listed as inhibitors | actives 8.8% (n = 350,000) | AID 504332, 2011; further: on the % scale 0 is the no-effect control and ±100 the full control effect; nearly all actives have a fitted effect of over 75% in size
Target sequence (Q96KQ7 913-1193 limits assumed): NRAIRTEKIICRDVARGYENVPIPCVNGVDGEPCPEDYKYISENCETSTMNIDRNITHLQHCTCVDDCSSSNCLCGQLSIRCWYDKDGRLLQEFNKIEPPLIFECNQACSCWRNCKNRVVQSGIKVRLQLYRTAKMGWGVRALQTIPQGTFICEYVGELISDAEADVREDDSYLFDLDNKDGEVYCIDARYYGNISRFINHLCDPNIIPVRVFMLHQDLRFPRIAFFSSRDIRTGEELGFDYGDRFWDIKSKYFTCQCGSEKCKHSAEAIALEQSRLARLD
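AlphaScreen detection with an anti-monomethyl H3K9 antibody quantified product after a 2 h room-temperature reaction containing 500 nM biotinylated H3K9 peptide, 20 µM SAM and 20 nM enzyme, which had been preincubated 15 min with compound.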
GLS inhibitor – qHTS for Inhibitors of Glutaminase (GLS); actives 0.21% (n = 410,000); AID 624170, 2012; GLS enzymatic activity, qHTS titration; Glutaminase kidney isoform, mitochondrial (Homo sapiens), O94925; Potency, µM (top dose mostly 45.5 µM), without a hit: at the highest dose activity change, negative = inhibition, hits mostly inhibitors; further: on the % scale 0 is the no-effect control and ±100 the full control effect
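Glutamate formation by hKGA was monitored fluorometrically using coupled glutamate oxidase, HRP and Amplex Red. Substrate was added as 1 mM L-glutamine solution; incubation was 30 min at RT after an initial read.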
BAZ2B block – qHTS Assay for Inhibitors of BAZ2B | Bromodomain adjacent to zinc finger domain protein 2B (Homo sapiens), Q9UIF8 | AlphaScreen BAZ2B-H3K14Ac peptide displacement | Potency, µM (top dose mostly 114 µM), without a hit: at the highest dose activity change, negative = inhibition, actives largely listed as inhibitors | actives 4.4% (n = 360,000) | AID 504333, 2011; further: on the % scale 0 is the no-effect control and ±100 the full control effect; nearly all actives have a fitted effect of over 60% in size
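BAZ2B 50 nM plus b-H3(5-23)K14Ac 50 nM, PBS pH 7.4/0.01% Tween-20, 30 min RT; compound added (max 110 uM), 30 min RT; streptavidin donor/Ni-chelate acceptor beads 10 ug/mL final, 20 min dark; AlphaScreen read.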
JMJD2A Tudor – qHTS Assay for Inhibitors of JMJD2A-Tudor Domain. Lysine-specific demethylase 4A (Homo sapiens), O75164. AlphaScreen JMJD2A-Tudor / H3K4me3 peptide binding. Potency, µM (top dose mostly 114 µM), without a hit: top-dose activity change, negative = inhibition, hits mostly inhibitors. actives 4.4% (n = 390,000); further: on the % scale 0 is the no-effect control and ±100 the full control effect; nearly all actives have a fitted effect of over 50% in size
L3MBTL1 inh – qHTS Assay for the Inhibitors of L3MBTL1 | Lethal(3)malignant brain tumor-like protein 1 (Homo sapiens), Q9Y468 | AlphaScreen L3MBTL1–H3K9me1 peptide binding | Potency, µM (highest dose often 57.1 µM), for the others: top-dose activity, negative = inhibition, actives largely listed as inhibitors | actives 0.66% (n = 230,000); further: on the % scale 0 is the no-effect control and ±100 the full control effect; nearly all actives have a fitted effect of over 60% in size
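L3MBTL1 (50 nM) pre-complexed 30 min with biotinylated H3(1-15)K9me1 peptide (75 nM), then compounds added for 30 min at room temperature; AlphaScreen streptavidin donor/nickel chelate acceptor beads (10 ug/mL final) read after 30 min dark incubation.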
The depositor's hits bear a star; ? = inconclusive; / = no result shown; [ ] = remark or other dose. The call rests on the fitted dose curve; in most records, active means well fitted curve in the direction sought with a large enough effect; inconclusive means small, poorly fitted or top-dose-only effect, or another doubt; inactive means no such curve, though single readings can be large; an effect the other way counts as inactive or inconclusive. Potency means the concentration at half of the fitted maximal effect.

SMILES	HP1b binding inh	G9a block	GLS inhibitor	BAZ2B block	JMJD2A Tudor	L3MBTL1 inh
C[C@H](N)CCCP(=O)(O)O	/	32.0%[59 µM]	/	/	/	/
Cc1ccc(OCC(=O)Nc2ccc(O)c(C(=O)O)c2)cc1C	8.8%	35.5µM*	49.6%	4.8%	-16.9%	0.4%
COC(=O)CSc1ccc2nnc(-c3ccc(F)cc3)n2n1	23.2%	79.4µM*	1.5%	-1.8%	6.6%	-5.9%
COCCNC(=O)c1nc2c(nnn2Cc2cc(C)ccc2C)c(=O)[nH]1	10.2%	11.2µM*	9.4%	-18.0%	?	12.7%
COc1cccc(CNC(=O)c2ccc(-c3nc(COc4ccccc4)c(C)o3)cc2)c1	7.4%	-5.7%[59 µM]	-3.5%	-12.1%	-17.6%	/
Cc1ccc(OCCn2c(C3CC(=O)N(Cc4ccc(F)cc4)C3)nc3ccccc32)c(C)c1 (stereo not given)	53.8%	-40.7%[59 µM]	-11.4%	?	-18.5%	/
O=C(Cn1c(=O)n(CCc2ccccc2)c(=O)c2c3c(sc21)CCCC3)Nc1ccc(F)c(F)c1	21.7%	2.6%[59 µM]	-5.0%	1.9%	3.4%	/
CC1CCCN(C(=O)c2cc3c(=O)n(C)c4ccccc4c3s2)C1 (stereo not given)	50.6%	43.5%[59 µM]	12.9%	/	2.7%	/
O=C(NC(=S)Nc1ccc2cn[nH]c2c1)c1ccccc1	18.0%	44.7µM*	1.0%	-1.7%	-7.6%	6.2%
COc1ccc(-n2c(SCc3ccccc3)nc3c([nH]c4ccccc43)c2=O)cc1	48.5%[57 µM]	21.2%[59 µM]	-6.4%	0.6%	-9.4%	/
CC1=C(C(=O)Nc2ccccc2C)C(c2ccc(C)o2)n2c(s/c(=C/c3ccccc3)c2=O)=N1 (stereo not given)	19.3%	-50.0%	-6.3%	-28.6%	-5.7%	/
O=C1C(Br)=Cc2cccc3cccc1c23	-37.1%	?	-0.2%	25.1µM*	?	/
COc1cc([N+](=O)[O-])ccc1NC(=O)CN1CCc2cc(OC)c(OC)cc2C1	-17.1%	28.2µM*	0.6%	-34.9%	-35.3%	/
Cc1nc2ccc(S(=O)(=O)N(C)CC(=O)Nc3ccc(Br)c(C)c3)cc2s1	7.2%	-5.0%[59 µM]	-5.7%	2.5%	-11.7%	/
Cc1nc(C(=O)O)nn1-c1cc(Cl)ccc1Cl	29.6%	44.7µM*	-1.0%	?	-11.2%	11.3%
CCOc1ccc(Cc2n[nH]c(=S)n2Cc2ccccc2)cc1	-9.7%	1.12µM*	-3.5%	-37.7%	44.7µM*	-12.6%
CCCCn1c(SCc2ccccc2C#N)nc2c(sc3ccccc32)c1=O	29.8%	16.1%[59 µM]	5.9%	6.1%	-14.3%	/
CN1CCC(=NNC(=O)C(=O)NC2CCCC2)CC1	4.9%	-4.8%	-5.5%	?	39.8µM*	/
C/C(=N\NC(=O)c1cccc(F)c1)c1ccc(NC(=O)Cc2ccccc2)cc1	25.8%	23.9%	3.8%	-12.0%	-21.8%	/
COC(=O)c1cccc(NC(=O)/C=C/c2cccc([N+](=O)[O-])c2)c1	-0.2%	21.3%[0.501 µM]	15.3%	-11.1%	-4.4%	-4.1%
N#Cc1ccc(C(=O)Nc2ccc(Cl)c(-c3nc4cc(Cl)ccc4o3)c2)c(F)c1	3.3%	3.1%[59 µM]	2.0%	?	-16.0%	/
Cc1nn(CCCC(=O)Nc2sc3c(c2C#N)CCC3)c(C)c1[N+](=O)[O-]	?	31.6µM*	-8.0%	?	?	-6.5%
Cc1cc(C)c2c(N=NN3CCOCC3)[nH]nc2n1	28.0%	8.91µM*	7.9%	-2.8%	22.8%	4.7%
Cc1ccc(S(=O)(=O)N2CCN(Cc3cccc(F)c3)CC2)cc1	?	/	-7.5%	/	3.16µM*	/
Cc1ccc(-n2c(Cc3ccccc3)n[nH]c2=S)c(C)c1	2.6%	?	-4.2%	-29.2%	17.8µM*	-3.1%[11.4 µM]
SMILES	HP1b binding inh	G9a block	GLS inhibitor	BAZ2B block	JMJD2A Tudor	L3MBTL1 inh
Cc1noc(Cn2c(=O)c3cc4c(cc3n(CC(=O)Nc3ccccc3F)c2=O)OCO4)n1	7.2%	-3.8%[59 µM]	0.1%	-14.7%	-7.6%	/
COc1ccc(C(=O)Nc2nc3ccccc3s2)c(OC)c1	15.5%	-16.8%	?	-17.5%	20µM*	/
COc1ccc(CCNCC(O)Cn2c3ccccc3c3ccccc32)cc1OC (stereo not given)	-6.0%	?	-4.1%	?	-35.3%	-3.7%
O=c1[nH]n2c(=O)c3c([nH]c2c1N=Nc1cccc(Cl)c1)CCC3	?	?	?	35.5µM*	3.98µM*	3.55µM*
COc1ccc(N2CC(C)Cn3c2nc2c3c(=O)n(CCc3ccccc3)c(=O)n2C)cc1 (stereo not given)	25.2%	3.16µM*	16.4%	0.1%	-2.8%	3.9%
CCCCCOCC1CC(C/C(C)=N/Nc2nc(-c3ccccc3)cs2)C(=O)O1 (stereo not given)	2.8%	39.8µM*	-0.6%	?	?	-5.0%
O=C(O)CC(c1ccccc1)n1cccc1 (stereo not given)	28.6%	-7.9%	8.1%	-36.6%	8.5%	-1.4%
COC(=O)C1=C(C)N(c2ccc(C)c(C)c2)/C(=C/c2ccco2)C1=O	-10.8%	?	19.1%	?	-34.3%	/
COc1ccc(-n2c(C)cc(/C=C3\SC(=O)NC3=O)c2C)cc1	20.9%	22.4µM*	-19.6%	-23.0%	?	/
COc1cccc(C2C(C(=O)c3cccs3)=C(O)C(=O)N2c2cc(C)on2)c1 (stereo not given)	30.3%	?	-2.2%	?	-4.1%	4.2%
CC(=O)c1c(C)[nH]c(=S)c(C#N)c1-c1ccc(Cl)cc1	14.3%	4.47µM*	24.5%	-17.9%	?	-5.6%
CCc1ccccc1NC(=O)c1cn(C)c(=O)c2ccccc12	37.6%	9.5%[59 µM]	8.7%	6.9%	-5.5%	/
O=c1c(S(=O)(=O)c2ccccc2)cn(Cc2ccc(F)cc2)c2cc(N3CCCC3)c(F)cc12	25.5%	2.1%[59 µM]	-2.0%	0.5%	-1.3%	/
COC(=O)c1ccc(NC(=O)CC2C(=O)N(c3ccc(F)cc3)C(=O)N2Cc2ccc(OC)cc2)cc1 (stereo not given)	43.8%	2.4%[59 µM]	0.7%	-17.5%	-3.8%	/
c1ccc(-c2csc3nnc(SCc4ccc5c(c4)OCO5)n23)cc1	-4.8%	-54.1%[59 µM]	?	-29.5%	20µM*	11.8%
COc1ccc(N=c2ssnc2Cl)cc1	?	1.26µM*	-9.6%	44.7µM*	-16.8%[11.4 µM]	-1.3%
CCOc1ccc(OC(=O)c2cn(-c3ccc(C)cc3)c(=O)c3ccccc23)cc1	25.1%[57 µM]	7.3%[59 µM]	8.8%	0.6%	50.1µM*	/
